Test results as given in PubChem BioAssay (NCI).
The panel holds about 83,000 compounds, 20% with a hit somewhere; the sample as a whole holds those more often.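 Note: values are percent growth. 100 is the growth of untreated cells, values between 100 and 0 indicate rising inhibition; between -100 and 0 indicates cell death.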 Values without a mark were called inactive. The source made the active and inactive calls. The calls were made as follows: active = growth percent below 10; inactive = the rest.

Assays:
Assay in all cases: NCI-60 one-dose screen, 48 h (100 = growth as untreated, 0 = no growth, -100 = all killed)
Conditions in all cases: 10 µM unless noted
[1] = tested on: NCI-H23 lung
[2] = tested on: NCI-H322M lung
[3] = tested on: HOP-62 NSCLC
[4] = tested on: NCI-H460 lung
[5] = tested on: HOP-92 NSCLC
[6] = tested on: NCI-H522 lung
[7] = tested on: A549/ATCC NSCLC
[8] = tested on: 786-0 renal
[9] = tested on: DU-145 prostate
[10] = tested on: K-562 leukemia
[11] = tested on: MALME-3M melanoma
[12] = tested on: MDA-MB-231 breast
[13] = tested on: RXF 393 renal
[14] = tested on: SF-268 CNS
[15] = tested on: SF-295 CNS
[16] = tested on: SF-539 CNS
[17] = tested on: UACC-257 melanoma
[18] = tested on: M14 melanoma
[19] = tested on: NCI-H226 lung

SMILES	growth [1]	growth [2]	growth [3]	growth [4]	growth [5]	growth [6]	growth [7]	growth [8]	growth [9]	growth [10]	growth [11]	growth [12]	growth [13]	growth [14]	growth [15]	growth [16]	growth [17]	growth [18]	growth [19]
C=CCOc1cccc(/C=C2\SC(=Nc3ccc(O)cc3)NC2=O)c1	40.2%	53.5%	25.6%	2.23% (active)	30.8%	-10.9% (active)	18.6%	11.2%	5.29% (active)	5.21% (active)	58.3%	-12.1% (active)	-12.8% (active)	19.3%	7.15% (active)	-38.1% (active)	68.4%	9.92% (active)	
COc1ccc2c(c1)/C(=C\c1sc(=S)[nH]c1O)C(C(=O)O)=N2	99.1%	102%	116%	108%	91.6%	87.6%	99.8%	102%	99.2%	92.6%	94.7%	94.8%	95.2%	92.3%	103%	99.4%	96.7%	97%	
CCc1c(C(=O)N[C@@H]2c3cc(Cl)ccc3CC[C@@H]2O)[nH]c(C)c1C(C)=O	100%	91.2%		33.6%	84.1%	65.9%		89.3%	94.5%	69.7%	110%	84.2%	92.3%	73.2%	64.7%	67%	80.2%	87.4%	76.5%
CSc1ncc(C)c(Nc2ccc(Cl)cc2)n1	99.6%	106%	111%	103%	73.6%	80.1%	96.4%	91.9%	102%	94%	122%	110%	114%	99.9%	96%	118%	127%	112%	
CN1C[C@@H](c2ccc(Cl)cc2)[C@]2(NC(=S)N(c3ccccc3)C2=O)[C@@]12C(=O)NC1C=CC(Br)=C[C@H]12 (some centres not stated)	76.1%	77.4%	79.5%	65.5%	19.7%	49.3%	56.9%	54.3%	85%	34.8%	108%	60.8%	68.4%	58.1%	80.6%	84.8%	71.4%	39.4%	
CCCCCCCCN(CCCCCCCC)C(=N)c1ccnc2ccccc12	-66.4% (active)	-64.5% (active)		-78% (active)	-21.2% (active)		-82.5% (active)	-100% (active)		-52.7% (active)	-78.5% (active)	-77.2% (active)	-87.8% (active)	-71.8% (active)	-84.4% (active)	-87.6% (active)	-68.9% (active)	-84.6% (active)	56.5%
CCCCCCCC/C=C\CCCCCCCC(=O)Oc1cccc2cccnc12	105%	97.6%	96.4%	96.1%	236%	71%	101%	105%	78.5%	73.9%	117%	106%	47.6%	90.8%		102%	2.81% (active)	90.3%	
CCOC(=O)c1c(C)nc2c(c1N)/C(=C/c1cc(OC)c(OC)c(OC)c1)C(=O)N2c1ccc(OC)cc1	78.8%	88.4%	128%	48.5%	40.7%	50.4%	88.8%	44.5%	16.3%	23.4%	76%	67%	87.2%	45.9%	88.1%	80.2%	73.6%	43.6%	
Cc1ccc(NSc2ccccc2[N+](=O)[O-])cc1	44.6%	38.6%	24.8%	14.7%	37.7%	12.7%	20.5%	40.2%		16.9%	44.9%	53.7%	-6.02% (active)	48.7%	11.4%	-12.3% (active)	58.1%	7.95% (active)	
